Results filed as inconclusive are left out. Active and inactive are the calls of the source. Calls follow the shape of the dose curve; as a rule, active = well fitted cell-killing curve with a large enough effect; inconclusive = small, poorly fitted or top-dose-only effect, or effect the other way; inactive = no such curve, though single readings can be large or run the other way.
The compounds below were run on PA-1 (assay: Confirmatory qHTS for gynecologic anti-cancer compounds from libraries of approved drugs and bioactive compounds). Settings: gynecologic cancer cell panel viability, ATPlite luminescence, 48 h; series mostly up to 57.6 µM; activity change, negative = viability loss: at the top concentration.
In short: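 Cells (1,000/well) plated 16 h, then exposed 48 h at 37 °C to 11 concentrations (1:3) from 57.5 uM to 0.977 nM. Viability by ATPlite luminescence after 15 min; IC50 derived, with HEK 293T used for selectivity index.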
In the case of `Cc1cc(C(C)Nc2ccccc2C(=O)O)c2nc(N3CCOCC3)cc(=O)n2c1` (configuration not stated), the Potency is reported as 21.7 µM (active).
In the case of `CCN(CC)CCCC(C)Nc1ccnc2cc(Cl)ccc12` (configuration not stated), the “activity change, negative = viability loss” value is reported as -1.96% [at 19.5 µM] (inactive).
`CC(C)c1nn(-c2c(Cl)cccc2Cl)c2nc(Cc3ccc(OCCO)cc3)[nH]c(=O)c12` was tested, and the Potency was 0.0968 µM (active).
In the case of `CCc1nc(C(N)=O)c(Nc2ccc(N3CCC(N4CCN(C)CC4)CC3)c(OC)c2)nc1NC1CCOCC1`, the Potency is reported as 1.06 µM (active).
With `COc1ccccc1N1CCN(CC(O)COc2cccc3ccccc23)CC1` (configuration not stated) the “activity change, negative = viability loss” value was -27.1% (inactive).
In the case of `COc1cc2c(NC3CCN(C(C)C)CC3)nc(C3CCCCC3)nc2cc1OCCCN1CCCC1`, the Potency is reported as 17.2 µM (active).
`NC(=O)Nc1cc(-c2cccc(F)c2)sc1C(=O)NC1CCCNC1` (configuration not stated) was tested, and the Potency was 1.72 µM (active).

From PubChem BioAssay AID1345085 (National Center for Advancing Translational Sciences (NCATS), 2018)
% is scaled to controls: 0 for no effect and ±100 for the full control effect; potency is read from the fitted curve at half-maximal effect.
Also: nearly all actives have a fitted effect of over 55% in size.
